From PubChem BioAssay
ClpP mod: qHTS Assay for Activators of ClpP; purified B. subtilis ClpP, FRET peptide cleavage, 20 min; AID 651965, 2013; 1.9% of 340,000 active; Potency, µM (titrated, usually from 57.5 µM); ATP-dependent Clp protease proteolytic subunit (Bacillus subtilis (strain 168)), P80244; active means well fitted falling curve with a large enough effect; inconclusive means small, poorly fitted or top-dose-only effect; inactive means no such curve, though single readings can be large or run the other way; further: the source files actives as falling curves though it sought activators and does not explain the sign; nearly all actives have a fitted effect of over 65% in size
Target sequence (P80244 whole entry, looked up): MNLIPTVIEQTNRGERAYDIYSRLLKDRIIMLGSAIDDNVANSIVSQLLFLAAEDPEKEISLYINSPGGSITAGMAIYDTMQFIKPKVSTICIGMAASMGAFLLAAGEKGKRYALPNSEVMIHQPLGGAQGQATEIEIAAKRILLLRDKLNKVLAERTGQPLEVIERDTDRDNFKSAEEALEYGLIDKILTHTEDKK
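FRET quenching reversal measured ClpP activation: 10 microg/mL B. subtilis ClpP at pH 8 with the FRET-FV decapeptide, read at 430 nm after 320 nm excitation. The 20-min minus 0-min signal was scaled between DMSO/no-enzyme wells and ADEP (5.8 microM final).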
GALK inh: qHTS Assay for Inhibitors of Human Galactokinase (GALK); P51570; Purified GALK, Kinase-Glo residual ATP luminescence; Potency, µM (series often up to 57.5 µM), usual class: inhibitors; 0.007% of 270,000 active; AID 1868, 2009
Target sequence (P51570 whole entry, looked up): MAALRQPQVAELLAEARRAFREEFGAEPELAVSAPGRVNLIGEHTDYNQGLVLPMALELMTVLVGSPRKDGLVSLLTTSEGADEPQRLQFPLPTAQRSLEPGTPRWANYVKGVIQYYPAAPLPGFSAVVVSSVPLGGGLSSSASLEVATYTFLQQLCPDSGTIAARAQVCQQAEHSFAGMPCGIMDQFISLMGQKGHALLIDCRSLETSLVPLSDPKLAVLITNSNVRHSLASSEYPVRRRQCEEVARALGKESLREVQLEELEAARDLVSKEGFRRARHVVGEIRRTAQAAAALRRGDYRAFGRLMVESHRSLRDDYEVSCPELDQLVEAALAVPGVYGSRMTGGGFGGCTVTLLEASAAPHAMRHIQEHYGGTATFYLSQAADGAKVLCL
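The enzyme phosphorylates galactose (100 uM) using ATP (35 uM); inhibition is detected as higher residual ATP, quantified by bioluminescence after 1 h reaction at room temperature, pH 8.0.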
USP2a block: qHTS Assay for Inhibitors of Ubiquitin-specific Protease USP2a Using CHOP2 as the Reporter; USP2 core, Ub-CHOP2 coupled fluorogenic reporter, 485/531; Ubiquitin carboxyl-terminal hydrolase 2 (Homo sapiens), O75604; Potency, µM (series often up to 38.3 µM), most hits filed as inhibitors; 0.01% of 330,000 active
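USP2 core (10nM final) preincubated 30min RT with compound in 20mM Tris-HCl pH 8.0, 2mM CaCl2, 2mM beta-mercaptoethanol, 0.05% CHAPS; 25nM Ub-CHOP2 plus 25nM reporter substrate added, fluorescence (Ex485/Em531) read after 60min.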
Eya2 inh: qHTS Assay for Inhibitors of the Phosphatase Activity of Eya2; Protein phosphatase EYA2 (Homo sapiens), O00167; Potency, µM (series often up to 76.9 µM), hits mostly inhibitors; AID 488837, 2010; recombinant Eya2, OMFP fluorescence dephosphorylation (OMFP is methylfluorescein phosphate); 0.006% of 330,000 active
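Eya2 (0.2 uM) preincubated 10 min at ambient with compound, then OMFP substrate added at 50 uM; 10 min reaction in 50 mM HEPES pH 7.5, 50 mM NaCl, 5 uM MgCl2, 0.05% BSA, 1 mM DTT. Fluorescence read at Ex 485/Em 525 nm.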
A number is an active result; – = inactive; ? = inconclusive; · = no result given; [ ] = dose if it differs, or a comment. The sample as a whole holds a higher share of hits than the screen did. Unless noted, the call rests on the fitted dose curve; in most records, active means well fitted inhibition curve with a large enough effect; inconclusive means small, poorly fitted or top-dose-only effect, or effect the other way; inactive means flat fitted curve, though single readings scatter.

SMILES	ClpP mod	GALK inh	USP2a block	Eya2 inh
N#Cc1c(N)n(CCNC(=O)c2ccccc2)c2nc3ccccc3nc12	–	·	–	–
CC1(C)CC(n2c(NCCO)nc3c(c2=O)C2(CCCC2)Cc2ccccc2-3)CCO1 (stereo not given)	31.6µM	–	–	–[15.4 µM]
O=c1oc2cc(OCc3nn[nH]n3)ccc2c2c1CCCC2	–	–	–	–
Fc1ccc(N2CCN(C(c3cccs3)c3nnnn3CCc3ccccc3)CC2)cc1 (stereo not given)	–	–	–	–
CCOc1cnc(-c2ccc(OC)cc2)o1	25µM	–	–	–
O=C1CC(C(=O)Nc2ccccc2)S/C(=N\N=C\c2ccco2)N1 (stereo not given)	–	–	–	–
Cc1cccc(C(=O)Nc2ccc3c(c2)nc(C)n3C)c1	·	·	–	–
Cc1ccc(Cl)cc1NC(=O)N1CCN(C)c2ncccc21	–	·	·	·
O=C(C1=C[C@H](c2ccc(Br)cc2)C[C@H](OCCCCO)O1)N1CCOCC1	–	–	–	–
CSc1ccc(/C=N/S(=O)(=O)c2ccccc2)cc1	–	·	–	–
COC(=O)c1ccc(CSc2nnc(N)s2)cc1	–	–	–	–
COCCN(CCOC)S(=O)(=O)c1ccc(Cl)nc1	–	–	–	–
O=C(CSc1nnc(CNc2ccc(F)cc2)n1CC1CCCO1)N1CCOCC1 (stereo not given)	·	–	–	–
Cc1ccccc1Cn1nnc2c(=O)[nH]c(C3CCN(C(=O)c4ccccc4Cl)CC3)nc21	–	·	·	·
Cc1ccc(S(=O)(=O)N2CCOCC2)cc1NC(=O)COC(=O)C1CCC1	–	·	·	·
O=C(Nc1c(C(=O)Nc2cccc(F)c2)oc2ccccc12)c1ccc2c(c1)OCO2	25µM	–	–	–
CCN(CC)CCCNC(=S)N(Cc1cccnc1)Cc1cc2cccc(C)c2[nH]c1=O	·	–	–	–
NC(=O)C1(Nc2ccc(C(=O)O)cc2)CCCC1	11µM	·	·	·
CC1CCN(S(=O)(=O)c2ccc(NC(=O)C3CSC4(C)CCC(=O)N34)cc2)CC1 (stereo not given)	28µM	·	–	–
CC(CCc1ccccc1)NC(=O)COC(=O)c1cccc2ccccc12 (stereo not given)	25µM	–	–	–
Cc1cc(C)n(-c2nc3ccccc3c(=O)n2OCC(=O)N(C)C)n1	7.9µM	–	–	–
CC(C)(C)Cc1c(-c2cccc(Cl)c2)nc2ccc(Br)cn12	–	·	·	·
CCOP(=O)(Nc1cccc2oc(=O)c3ccccc3c12)OCC	11µM	·	·	·
Cc1ccc2oc(-c3cccc(NC(=O)c4ccccn4)c3)nc2c1	–	·	·	·
COc1ccc2oc(C(=O)NCCc3ccccc3)c(C)c2c1	·	·	–	–
SMILES	ClpP mod	GALK inh	USP2a block	Eya2 inh
Cn1c2ccccc2n2c(=O)c(Cl)c(-c3ccccc3)c(C#N)c12	28µM	–	–	–
COc1ccc(Nc2nc(N)c([N+](=O)[O-])c(N3CCOCC3)n2)cc1	–	–	–	–
CCN(CC)S(=O)(=O)c1ccc2c(c1)oc(=O)n2CC(=O)N(C)C1CCCCC1	–	–	–	–
CC(=O)c1ccc(OCC(O)CN2CCN(S(=O)(=O)c3c(C)cc(C)cc3C)CC2)cc1 (stereo not given)	20µM	–	–	–
CC(=O)c1cccc(S(=O)(=O)NC2CCSc3ccccc32)c1 (stereo not given)	·	–	–	–
COc1cccc(C(=O)N2CCN(Cc3ccccn3)CC2)c1OC	–	–	–	–
Clc1ccc(Cn2c(/C=C/c3ccco3)nc3ccccc32)cc1	35µM	–	–	–
COc1cc(C2Nc3ccccc3C(=O)N2Cc2ccco2)cc(OC)c1OC (stereo not given)	–	·	·	·
Cc1ccc(C2=NOC(=O)/C2=C\C=C\c2ccccc2)cc1	32µM	–	–	–
CCOc1cc(/C=N/NC(=O)c2cc3c(ccc4ccccc43)o2)ccc1O	–	–	–	–
CCn1c(SCC(=O)Nc2ccc(-c3nc4ccc(C)cc4s3)cc2)nnc1-c1ccccc1	·	·	–	–
Cc1ccc2nc(-c3ccc(NC(=O)c4ccc(S(C)(=O)=O)cc4)cc3)sc2c1	–	·	·	·
O=C(O)/C=C/C(=O)Nc1ccccc1-c1ccccc1	25.1µM	–	–	–
CC(C)Nc1nc(NC(C)C)nc(N(C)n2cnnc2)n1	–	–	–	–
COc1cc2c(C#N)c(N3CCCC3)nc(N)c2c(N)n1	–	–	–	–
Cc1[nH]nc2c1C(c1cccc(O)c1)C1=C(CC(C)(C)CC1=O)N2 (stereo not given)	28µM	–	–	–
COc1ccc(C(c2nnnn2C2CCCC2)N2CCC(C)CC2)c(OC)c1 (stereo not given)	17.8µM	–	–	–
O=C(COC(=O)c1cccnc1Cl)NCCC1=CCCCC1	15.8µM	–	–	–
CC(=O)Nc1cccc(-n2cc3c(c2-c2ccccc2Cl)c(=O)n(C)c(=O)n3C)c1	28µM	·	·	·
Cc1ccc(-c2csc3nc[nH]c(=O)c23)cc1	·	–	–	–
C=CCSc1nnc(-c2sc(-c3ccccc3)nc2C)n1C	35µM	–	–	–
COc1ccc(N2CCN(c3ccc(N4C(=O)COCC4=O)cc3[N+](=O)[O-])CC2)cc1	28µM	–	–	–
COC(=O)[C@H](Cc1ccc(O)cc1)NCCCn1cnc(C(=O)Nc2ccc(C)c(C)c2)n1	–	·	·	·
O=c1[nH]c2cc3c(cc2cc1C(c1nnnn1C1CCCCC1)N1CCSCC1)OCCO3 (stereo not given)	35.5µM	–	–	–
COc1ccc2[nH]c(=O)c(CN(Cc3ccccc3)Cc3nnnn3CC3CCCO3)cc2c1 (stereo not given)	28.2µM	–	–	–
SMILES	ClpP mod	GALK inh	USP2a block	Eya2 inh
COc1ccc(N=C2C(=S)N(c3ccc(OC)cc3)C(=NS(=O)(=O)c3ccccc3)N2c2ccccc2)cc1	28.2µM	·	·	·
COc1cc(Cl)ccc1OCc1cc(C(=O)NC(C)Cc2cccnc2)no1 (stereo not given)	28µM	–	–	–
CCOC(=O)Cn1nc(/C=C/c2ccc(C(C)C)cc2)ccc1=O	28µM	–	–	–
O=C(OCC(=O)N1CCCC1)c1ccc(Cl)c([N+](=O)[O-])c1	·	–	–	–
O=C(NC(=S)NCCN1CCOCC1)c1ccccc1Br	25µM	–	–	–
N#C/C(=C\c1c(Cl)cccc1Cl)c1nc2ccccc2[nH]1	–	–	–	–
COc1ccc2nc(N3CCOCC3)cc(C)c2c1	12.6µM	–	–	–
Cc1ccc(OC(=O)CCC(=O)Nc2ccc(S(=O)(=O)Nc3cc(C)on3)cc2)cc1	–	–	–	–
